This is a sample that favours compounds with a hit; in the whole collection about 0.55% have one here.
S-ASM inh – human S-ASM enzyme inhibition. AID 504937. placental ASM, HMU-PC fluorogenic substrate, 60 min. Potency, µM (top dose mostly 57.5 µM), for the others: at the top dose activity change, negative = inhibition, usual class: inhibitors. 340,000 compounds, 0.006% hits. P17405; also: potency is read from the fitted curve at half-maximal effect
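Fluorescence read-out (Ex 386 nm, Em 447 nm) after stopping the reaction at pH 10. Enzyme: ASM from human placenta; substrate HMU-PC0, 9 uM final; 60 min, 37 °C. Compound preincubation 10 min, ambient temperature.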
p53 reactivator – restores transcriptional activity of mutant p53. 320,000 compounds, 0.063% hits. H1299 p53-A138V BP100-luciferase reporter, luminescence, 24 h. Potency, µM (highest dose often 92.2 µM), for the others: at the top dose activity change, positive = activation, most hits filed as activators; also: potency is read from the fitted curve at half-maximal effect; % of control where 0% means no effect; nearly all actives have a fitted effect of over 45% in size
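H1299 (p53-null), stable ts p53-A138V + BP100-Luc; 1000 cells/well, Opti-MEM/10% FBS; cpd 4 pt, 1:5; 24 h, 37 deg C, 5% CO2; detection reagent 10 min RT; luminescence.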
ERG Ets-DNA blk – inhibitors of human ERG Ets domain-DNA interaction. P11308. fluorescence polarization, His-ERG Ets domain / labelled DNA. Potency, µM (doses to about 76.9 µM), for inactives: at the top dose FP activity, negative = inhibition, most hits filed as inhibitors. 370,000 compounds, 0.028% hits. AID 624246; active = well fitted inhibition curve with a large enough effect in the polarisation, with a control signal flat; inconclusive = small, poorly fitted or top-dose-only effect, or effect the other way, or a change in a side signal; inactive = no such curve, though single readings can be large or run the other way; the % refers to the polarisation;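 also: polarization taken with two DNA probes labelled with fluorescein and Texas red; potency is read from the fitted curve at half-maximal effect; % of control where 0% means no effect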
Target sequence (P11308 whole entry, looked up, the tested form may be a part): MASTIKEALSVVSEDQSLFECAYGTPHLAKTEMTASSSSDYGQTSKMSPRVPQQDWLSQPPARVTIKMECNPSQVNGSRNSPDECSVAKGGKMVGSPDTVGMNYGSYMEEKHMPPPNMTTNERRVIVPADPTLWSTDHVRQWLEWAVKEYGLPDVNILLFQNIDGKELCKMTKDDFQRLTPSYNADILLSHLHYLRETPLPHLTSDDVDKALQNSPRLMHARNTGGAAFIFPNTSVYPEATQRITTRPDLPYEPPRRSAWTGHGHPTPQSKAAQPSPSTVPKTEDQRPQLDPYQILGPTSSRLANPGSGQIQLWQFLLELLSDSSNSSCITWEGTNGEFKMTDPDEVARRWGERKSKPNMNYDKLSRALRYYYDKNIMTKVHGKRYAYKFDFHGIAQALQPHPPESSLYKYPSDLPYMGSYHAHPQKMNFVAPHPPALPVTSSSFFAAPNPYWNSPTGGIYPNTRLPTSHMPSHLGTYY
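His-tagged ERG Ets domain (1 uM in the protein solution; 300mM KCl, 50mM Tris-HCl, 1mM EDTA, 1mM DTT, pH 7.5) received compound, then a probe mix of 5 nM fluorescein-DNA and 100nM Texas-615-DNA. Fluorescence polarization was read for both dyes.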
Tb PFK block – inhibitors of T. brucei phosphofructokinase; Potency, µM (doses to about 57.5 µM), for inactives: at the top dose activity, negative = inhibition, most hits filed as inhibitors; 330,000 compounds, 0.17% hits; T. brucei PFK, ADP-Glo luminescence;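 also: potency is read from the fitted curve at half-maximal effect; 0% = uninhibited 1x PFK enzyme wells and -100% = no-enzyme wells; nearly all actives have a fitted effect of over 60% in size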
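Compounds were pin-transferred as a titration series up to 57 uM into substrate buffer (0.5 mM F6P, 0.1 mM ATP, pH 8.0), then 1.25 nM PFK was added and reactions ran 45 min before ADP-Glo detection.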
AT treatment – potential ataxia-telangiectasia treatments restoring KAP-1 phosphorylation | Potency, µM (top dose mostly 57.5 µM), for inactives: at the highest dose activation, most hits filed as activators | F2112 A-T fibroblasts, KAP-1 phosphorylation AlphaLISA; neocarzinostatin DNA damage 30 min before lysis | 320,000 compounds, 0.19% hits; also: potency is read from the fitted curve at half-maximal effect; % of control where 0% means no effect; nearly all actives have a fitted effect of over 45% in size
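ATM-like activity read as KAP-1 phosphorylation via AlphaLISA donor/acceptor antibody pairs after lysis and 6 hr at 25C. Cells were ATM-null patient fibroblasts (F2112, hTERT), dosed 60 min, then exposed to the DSB inducer NCS for 30 min.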
GCN5L2 inh-1 – GCN5L2 (KAT2A) acetyltransferase inhibition | AID 504327 | Potency, µM (titrated, usually from 58.9 µM), for inactives: top-dose activity change, negative = inhibition, most hits filed as inhibitors | GCN5L2 HAT assay, ThioGlo1 CoA-SH fluorescence | 390,000 compounds, 0.21% hits; also: potency is read from the fitted curve at half-maximal effect; % is scaled to controls: 0 for no effect and ±100 for the full control effect
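GCN5L2 (20nM final) in 50mM HEPES, 0.1mM EDTA pH 7.5, 0.01% Tween-20 was preincubated 15 min at room temperature with compound, then given ThioGlo1 (50uM), H3(1-25) peptide (75uM) and acetyl-CoA (70uM); CoA-thiol fluorescence (Ex340/Em540) was read at 0 and 20 min.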
GCN5L2 inh-2 – human KAT2A HAT inhibition, hit confirmation; Potency, µM, actives largely listed as inhibitors; GCN5L2 HAT, ThioGlo1 CoA fluorescence, 20 min; shares compounds with GCN5L2 inh-1; 140 compounds, 70% hits
* marks the source's active call; other numbers are inactive results; ? = inconclusive; · = no result shown. Unless noted, calls follow the shape of the dose curve; as a rule, active = well fitted curve in the direction sought with a large enough effect; inconclusive = small, poorly fitted or top-dose-only effect, or another doubt; inactive = no such curve, though single readings can be large; an effect the other way counts as inactive or inconclusive.

SMILES | S-ASM inh | p53 reactivator | ERG Ets-DNA blk | Tb PFK block | AT treatment | GCN5L2 inh-1 | GCN5L2 inh-2
CCOC(=O)c1c(C)n(CC)c2ccc(OC(=O)c3ccc([N+](=O)[O-])cc3)cc12 | -5.0% | -16.4% | 2.6% | 3.1% | -1.7% | 12.4% | ·
Cc1cn(C)c(CC(=O)N2CCN(c3cccc(Cl)c3)CC2)c1C(=O)O | · | · | -2.5% | · | · | -0.2% | ·
CCc1ccc(-n2cccc2/C=C2/C(=N)N3C(=NC2=O)SN=C3S(C)(=O)=O)cc1 | 8.3% | 0.6% | 22.9% | 0.3% | -6.5% | 20µM* | ?
Cc1cccc(OCC(=O)Nc2cccc(C(=O)OCc3cc(=O)n4nc(C(C)C)sc4n3)c2)c1 | · | · | -4.4% | · | · | -5.5% | ·
CC(=O)c1ccc(S(=O)(=O)Nc2cccc(-c3ccc(N4CCCCCC4)nn3)c2)cc1 | · | · | 1.4% | · | · | -12.6% | ·
Cc1ccc(S(=O)(=O)Oc2ccc(/C=C3/C(=N)N4C(=NC3=O)SN=C4S(C)(=O)=O)cc2)cc1 | -29.9% | 11.2% | 11.0% | -6.6% | -3.1% | ? | 10.2*
Cc1nc(-c2ccccc2)sc1-c1ccc(SCC(=O)NCc2ccccc2Cl)nn1 | · | · | 0.0% | · | · | -6.0% | ·
CCCCNC(=O)COC(=O)c1c2c(nc3ccccc13)/C(=C/c1cccs1)CC2 | 367.3% | ? | -0.5% | -2.0% | 26.3% | -19.3% | ·
N#C/C(=C\c1cccs1)C(=O)c1ccccc1Cl | -2.5% | -11.6% | 86.7% | ? | -14.6% | ? | ?
CCS(=O)(=O)C1=NN2C(=N)/C(=C\c3ccc(OS(=O)(=O)c4ccccc4)cc3)C(=O)N=C2S1 | ? | 0.2% | 12.9% | ? | -4.6% | 14.1µM* | 10.2*
CCOc1cc(/C=C2\CCCc3c2nc2ccccc2c3C(=O)O)ccc1OC | 34.2% | -3.6% | ? | 4.6% | -13.5% | 25.1µM* | ?

High-throughput results from PubChem BioAssay.
